FMDV inh = High Throughput Screening for Foot and Mouth Disease Virus Antivirals; hit rate 1.2% among 410,000; Potency, µM (top dose mostly 57.9 µM), for the others: top-dose activity change, negative = inhibition, most hits filed as inhibitors; FMDV antiviral cell-based qHTS; AID 1159524, 2015; calls by dose curve; tested in HEK293T cells; also: read-out not given here; potency is read from the fitted curve at half-maximal effect; % is scaled to controls: 0 for no effect and ±100 for the full control effect; nearly all actives have a fitted effect of over 45% in size
LASV entry inh = qHTS for Inhibitors of binding or entry into cells for Lassa Virus. Lassa virus pseudotype entry inhibition, cell reporter. Potency, µM (highest dose often 37.9 µM), inactives show at the highest dose activity change, negative = inhibition, hits mostly inhibitors. hit rate 1.2% among 300,000; calls by dose curve; tested in HEK293 cells; also: potency is read from the fitted curve at half-maximal effect; % is scaled to controls: 0 for no effect and ±100 for the full control effect; nearly all actives have a fitted effect of over 50% in size
HCV inhibitor = qHTS Assay for Inhibitors of Hepatitis C Virus (HCV). Potency, µM (doses to about 41.8 µM), for the others: at the top dose activity change, negative = inhibition, usual class: inhibitors. Huh7.5.1 HCVcc-Cre infection, luciferase reporter, 44 h. AID 651820, 2012. hit rate 3.4% among 340,000; active = well fitted inhibition curve with a large enough effect; inconclusive = small, poorly fitted or top-dose-only effect, or another doubt; inactive = no such curve, though single readings can be large or run the other way; also: potency is read from the fitted curve at half-maximal effect; % is scaled to controls: 0 for no effect and ±100 for the full control effect
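Luciferase read-out (15 sec integration) after a 15 min room-temperature substrate step quantifies HCVcc-Cre infection. Cells, 1,000 per well, had compound added 4 h post-plating, then virus at ~0.5 moi, and were cultured 44 h.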
SARS PLP yeast = qHTS of Yeast-based Assay for SARS-CoV PLP; S. cerevisiae expressing SARS-CoV PLpro, growth rescue; Potency, µM (top dose mostly 32.9 µM), for inactives: at the top dose activity, positive = growth rescue, hits mostly activators; hit rate 0.19% among 330,000; AID 485353, 2010; calls by dose curve; also: potency is read from the fitted curve at half-maximal effect; 0% is about no effect; nearly all actives have a fitted effect of over 55% in size
HCMV antiviral = qHTS Assay for inhibitors of the human cytomegalovirus (HCMV) | HFF cells, HCMV-luciferase reporter, 72 h; stronger effect = lower value | activity change, negative = inhibition, % at 57.5 µM | hit rate 4.5% among 410,000 | AID 1259415, 2018; in the data active = activity change below about -60%; inconclusive = no clear call, values can overlap the other calls; inactive = above about -39%; also: % is scaled to controls: 0 for no effect and ±100 for the full control effect
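Inhibition of viral replication was scored as loss of reporter luminescence in HFFs infected with HCMV-luciferase (MOI 1 PFU/cell) for 72 h; compounds tested at 2 doses, normalized to buffer and Salinomycin controls.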
MARV entry inh = qHTS for inhibitors of binding or entry into cells for Marburg Virus | Marburg virus pseudotyped entry inhibition, cell reporter | Potency, µM (doses to about 37.8 µM), for the others: top-dose activity change, negative = inhibition, actives largely listed as inhibitors | hit rate 1.8% among 300,000 | AID 540276, 2011; calls by dose curve; tested in HEK293 cells; also: potency is read from the fitted curve at half-maximal effect; % is scaled to controls: 0 for no effect and ±100 for the full control effect
* hit, by the source's call; ? = inconclusive; / = not tested or not shown; ! = not confirmed by another sample; [ ] = remark or other dose. In the library only some 8% were active in any assay of this set; here they are far more common.

SMILES | FMDV inh | LASV entry inh | HCV inhibitor | SARS PLP yeast | HCMV antiviral | MARV entry inh
C/C(=N\NC(=O)COc1ccccc1-c1ccccc1)c1ccccn1 | ? | 5.6µM* | 5µM* | -3% | -98* | 4µM*
COc1ccc(O)c(C(=O)c2cnn(S(=O)(=O)c3ccc(C)cc3)c2)c1 | 9% | / | -5% | -1% | -74* | /
COc1ccc(N=C2SC(CC(=O)Nc3ccccc3OC)C(=O)N2Cc2ccco2)cc1 (centres undefined) | -11% | 16µM* | ? | -6% | -34 | ?
NC(=O)Cn1c(=O)n(Cc2ccco2)c(=O)c2c3c(sc21)CCCCC3 | -23% | -1% | 6% | ? | -21 | -8%
CCOc1ccc(NC(=O)c2cc3c(s2)-c2ccccc2OC3)cc1 | -27% | / | / | / | -27 | 3%[46.1 µM]
CN(C)CCCOc1ccc2c(c1)Sc1ccccc1CC2=O | -18% | 10% | 10µM* | 21% | -17 | ?
CCc1ccc(NC(=O)CSc2cn(CC(=O)N3CCOCC3)c3ccccc23)cc1 | 13% | -1%[46.1 µM] | / | / | ? | /
COc1ccc(N2CCN(CCCNC(=O)c3ccc4nc(Cc5ccccc5)oc4c3)CC2)cc1 | 25µM* | ? | / | / | -60* | /
Cc1cc2nc(C3CCN(Cc4nnnn4Cc4cccs4)CC3)[nH]c2cc1C | -4% | ? | 11µM* | -3% | 19 | ?
COc1ccc2[nH]c3c(c2c1)CC(C)NC3=O (centres undefined) | 10% | / | -27% | -2% | -75* | /
Cc1ccsc1C(=O)N1CCCC(N2CCN(c3cccc(Cl)c3)CC2)C1 (centres undefined) | ? | / | ? | 5% | -64* | /
COc1ccc(CCNC(=O)Cn2cnc3scc(-c4ccccc4)c3c2=O)cc1OC | -18% | / | -19% | -1% | -102* | /
Cc1c(N=C2N=C(NC(=O)Nc3ccc(Cl)cc3)c3ccccc32)c(=O)n(-c2ccccc2)n1C | -6% | 0% | 1% | -7% | -10 | ?
CC(C)Cc1ccc(C(C)C(=O)Nc2ccc(O)cc2)cc1 (centres undefined) | 0% | / | -10% | -8% | -66* | /
COc1ccccc1N1CCN(C(=O)c2cnn(-c3ccc(F)cc3F)c2C2CCNCC2)CC1 | -6% | 9%[46.1 µM] | / | / | -8 | /
C=CCn1c(=NC(=O)c2cc(-c3cccs3)nc3ccccc23)sc2cc(S(N)(=O)=O)ccc21 | ? | -1% | ? | 5% | -26 | -12%
Cc1nn(-c2ccccc2)c(C)c1NC(=O)COC(=O)c1cc([N+](=O)[O-])ccc1NCCO | -26% | ? | 22µM* | 4% | -21 | ?
CCN(CC)C(=O)c1cccc(-c2csc(C(C)(O)c3cccc(F)c3)n2)c1 (centres undefined) | 25µM* | / | / | / | ? | /
Cc1ccc(NC(=O)NCC2CCN(Cc3cccc(Cl)c3)CC2)cc1Cl | ? | -17% | -24% | 0% | -92*! | ?
C=CCNc1nc(-c2ccc([N+](=O)[O-])cc2)cs1 | -3% | -1% | ? | -31% | -69* | ?
O=C(Nc1cccc(C(=O)Nc2cccc(Br)c2)c1)c1ccccc1 | 0% | / | 14µM* | -1% | -22 | /
O=C(CNCC1CCCCC1)Nc1ccccc1N1CCCCC1 | ? | 16% | 11µM* | 1% | ? | -43%
CC1=C(CC(=O)c2ccccc2)C(=O)c2ccccc2C1=O | ? | -14% | ? | -8% | -99* | ?
Cc1cccc(/C=N/NC(=O)c2ccc3c(c2)OCCO3)c1O | / | / | / | -10% | -98* | /
Clc1nc(-c2ccccc2)cc(-c2ccccc2)n1 | -22% | -12% | ? | 14% | 30 | ?
SMILES | FMDV inh | LASV entry inh | HCV inhibitor | SARS PLP yeast | HCMV antiviral | MARV entry inh
CN1c2ccccc2[C@@]2(O)C(=O)[C@@]1(C)[C@H]1Cc3ccccc3[C@H]12 | / | / | / | / | / | 0%[14.2 µM]
CC(C)OCCCN(Cc1ccco1)C(=O)c1cc2c(s1)-c1ccccc1OC2 | -24% | / | / | / | -28 | -26%[46.1 µM]
COC(=O)c1sc(-c2ccccc2)cc1NC(C)=O | -17% | 1% | 8.9µM* | -6% | 47 | ?
CCOc1ccccc1N(CC(=O)Nc1ccccc1Br)S(=O)(=O)c1ccccc1 | -20% | / | / | / | -63* | /
CSC1=NCCN1C(=O)C12CC3CC(CC(C3)C1)C2 | -15% | -3% | -15% | 1% | -8 | -6%[46.1 µM]
COc1ccccc1Cn1c(C)c(C(=O)NCc2ccco2)sc1=O | -3% | / | / | / | 44 | /
Cc1nc2ccccn2c1-c1csc(Nc2cccc(C(=O)O)c2)n1 | -19% | 6%[46.1 µM] | 13% | -2% | ? | -2%[46.1 µM]
CN(C)c1ccc(-c2csc(C(C)(O)c3cccc(F)c3)n2)cc1 (centres undefined) | -7% | / | / | / | ? | /
CC(=O)c1ccc(Nc2cc(C)nc3c(C)cccc23)cc1 | 43% | / | -23% | 0% | -6 | /
COc1ccc(CNc2oc(Cc3cccc4ccccc34)nc2C#N)cc1 | -5% | 18µM* | ? | -11% | 4 | ?
CCN(CC)c1ccc(/C=N/N(c2ccccc2)c2ccccc2)c(O)c1 | ? | ? | -3% | -24% | -20 | ?
CCOC(=O)CCN1C(=O)[C@@H]2[C@H]3[C@H](O)[C@H](O)CC(=NNC(=O)OCc4ccccc4)[C@@H]3CC[C@H]2C1=O | / | -34%[14.3 µM] | / | / | / | 29%[14.2 µM]
COc1ccc(NC(=O)CN2CCCC2c2cccs2)cc1S(=O)(=O)N1CCCCC1 (centres undefined) | 40µM* | / | ? | -12% | ? | /
CCOc1cccc(/C=N/NC(=O)c2cc(-c3cccn3C)n[nH]2)c1O | 13% | 22µM* | 11µM* | 4% | -38 | ?
COc1ccc(NS(=O)(=O)c2cccc(NC(=O)COc3ccc(OC)cc3)c2)cc1 | 7% | / | ? | 1% | -32 | /
CCOC(=O)c1sc(NC(=O)c2ccc(C)s2)cc1C | 37% | ? | ? | -3% | -8 | -19%
CN1CCC(=C2c3ccccc3CC(=O)c3sccc32)CC1 | ? | ? | ? | -2% | -65*! | ?
COc1cccc(CO[C@H]2C=C[C@@H](c3ccccc3)O[C@H]2CN=[N+]=[N-])c1 | / | / | / | / | / | -17%[14.2 µM]
CCc1ccc(/C=C2\SC(=S)N(CCCC(=O)Nc3ccc(C(=O)O)cc3)C2=O)cc1 | -3% | / | 32% | -1% | -93* | /
COc1ccc(N2CCN(C(=O)CSc3ncnc4c3cnn4-c3ccccc3C)CC2)cc1 | ? | 1% | 2% | 4% | -15 | 16%
Cc1ccc2nc(SCC(=O)NCc3ccc(F)cc3)[nH]c2c1 | -27% | / | -4% | 0% | -65* | /
CCOC(=O)[C@]12CCCC=C1N(Cc1ccccc1)C(=O)[C@H](CC(=O)NCCCN1CCCC1=O)C2 | -13% | / | / | / | -5 | /
CC1CCCN(C2=NC(=O)/C(=C/c3cn(-c4ccccc4)nc3-c3cccc(S(=O)(=O)N(C)C)c3)S2)C1 (centres undefined) | 4% | -14% | ? | 2% | -14 | 5%
